NS1 function inh – qHTS Assay for Inhibitors of Influenza NS1 Protein Function; Potency, µM (highest dose often 46.1 µM), for inactives: at the highest dose activity, positive = more growth; 0.4% of 270,000 active; AID 2326, 2010; further: potency means the concentration at half of the fitted maximal effect; actives are rising curves; nearly all actives have a fitted effect of over 50% in size
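S. cerevisiae expressing influenza A NS1, grown in glucose, washed, then diluted 1:100 into pH 6.0 -URA galactose medium with 23 nl compound. Growth recovery read as OD600; NS1-free strain serves as control.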
Pf growth 48h – Primary qHTS for delayed death inhibitors of the malarial parasite plastid, 48 hour incubation; P. falciparum luciferase growth in erythrocytes, 48 h; Potency, µM (titrated, usually from 28.7 µM), for the others: at the highest dose activity change, negative = inhibition, most hits filed as inhibitors; 5.9% of 310,000 active; active means well fitted inhibition curve with a large enough effect; inconclusive means small, poorly fitted or top-dose-only effect, or another doubt; inactive means no such curve, though single readings can be large or run the other way; further: potency means the concentration at half of the fitted maximal effect; on the % scale 0 is the no-effect control and ±100 the full control effect
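Cell-based growth assay: transgenic P. falciparum expressing firefly luciferase, cultured in red cells within RPMI 1640 containing 0.5% w/v Albumax, 24 mM bicarbonate and gentamycin. A drop in luciferase activity indicates inhibition.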
Shiga toxin inh – A qHTS for Small Molecule Inhibitors of Shiga Toxin; Vero cells, Shiga toxin protein synthesis inhibition reporter; inhibition, % at 38.7 µM; 9.2% of 290,000 active; AID 2315, 2010; in the data active means inhibition mostly above about 28%, no sharp cut-off; inactive means mostly below about 43%; further: 0% is about no effect
CHX counter – Cycloheximide Counterscreen for Small Molecule Inhibitors of Shiga Toxin; cell reporter, cycloheximide protein synthesis inhibition counterscreen; max response, %; 12% of 300,000 active; AID 2314, 2010; in the data active means max response mostly above about 13%, no sharp cut-off; inactive means mostly below about 14%; further: read at 38.3 µM for the half of the compounds with a filed dose; 0% is about no effect
SARS PLP yeast – qHTS of Yeast-based Assay for SARS-CoV PLP; AID 485353, 2010; 0.19% of 330,000 active; Potency, µM (titrated, usually from 32.9 µM), for inactives: at the highest dose activity, positive = growth rescue, hits mostly activators; S. cerevisiae expressing SARS-CoV PLpro, growth rescue; further: potency means the concentration at half of the fitted maximal effect; 0% is about no effect; nearly all actives have a fitted effect of over 55% in size
Pf growth 96h – Primary qHTS for delayed death inhibitors of the malarial parasite plastid, 96 hour incubation | P. falciparum luciferase reporter growth, 96 h | Potency, µM (titrated, usually from 28.7 µM), for the others: at the highest dose activity change, negative = inhibition, actives largely listed as inhibitors | 6.9% of 320,000 active | AID 504834, 2011; active means well fitted inhibition curve with a large enough effect; inconclusive means small, poorly fitted or top-dose-only effect, or another doubt; inactive means no such curve, though single readings can be large or run the other way; further: potency means the concentration at half of the fitted maximal effect; on the % scale 0 is the no-effect control and ±100 the full control effect
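Erythrocytes infected with luciferase-expressing P. falciparum were dispensed at 2% hematocrit and 0.05% parasitemia (final), then incubated with compounds 96 hours at 37 C in 5% CO2. Luminescence after detection reagent addition reported growth.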
Numbers without * were called inactive; i = inactive; ? = inconclusive; . = not tested or not shown. In the library only some 21% were active in any assay of this set; here they are far more common. Unless noted, the call rests on the fitted dose curve.

SMILES	NS1 function inh	Pf growth 48h	Shiga toxin inh	CHX counter	SARS PLP yeast	Pf growth 96h
COC(=O)c1sccc1NC(=O)Nc1cccc(C)c1	-7%	294%	60*	32*	-5%	?
Cc1cc(C)c2c(NC(=S)NC(=O)c3ccccc3)nn(C)c2n1	.	?	-16	8	15%	-3%
N/C(=N\OC(=O)c1ccc2c(c1)OCO2)c1ccc([N+](=O)[O-])cc1	1%	-12%	10	15	0%	0%
O=C(COC(=O)CCSc1ccc(Cl)cc1)NCc1ccccc1Cl	-23%	-8%	12	-1	9%	23%
CC(C)N1CCN(Cc2coc3ccccc3c2=O)CC1CCO (centres undefined)	0%	17%	24	17*	1%	0%
CCCOC(=O)c1ccc(NC(=O)c2cc(=O)[nH]c3ccccc23)cc1	-3%	-6%	1	-2	-1%	45%
CN1CCN(c2ccccc2NC(=O)c2ccc(-c3cccc([N+](=O)[O-])c3)o2)CC1	-7%	10µM*	-4	0	-29%	?
COc1cc(NC(=O)CN2CCN(C(=O)C3CCCO3)CC2)c(OC)cc1Cl (centres undefined)	-4%	-5%	-4	-2	27%	14%
Cc1ncc([N+](=O)[O-])n1CC(=O)NC1CCCCCC1	4%	7%	8	-3	0%	4%
CNC(=S)N1N=C2c3ccccc3CCC2C1c1ccccc1Cl (centres undefined)	11%	?	0	6	-1%	?
COc1cc(CNC(=O)C2CC2)ccc1OCc1ccccc1	-6%	112%	64*	46*	-26%	113%
CC(C)(C)NC(=O)CSc1nc2cc(S(=O)(=O)N3CCCCC3)ccc2o1	.	.	.	.	4%	.
O=C(COC(=O)C1CCC(N2C(=O)C3C4CCC(C4)C3C2=O)CC1)c1ccc(F)cc1 (centres undefined)	7%	9%	17	-6	3%	?
CCCCN(CC(=O)NC1CCCC1)C(=O)C(=O)Nc1ccc2c(c1)OCCO2	-4%	10%	-13	1	-1%	15%
CCCCOc1ccccc1C1C(C(=O)OC)=C(C)N(C)C(C)=C1C(=O)OC	-104%	13µM*	14	-1	-38%	24%
CCCCOc1ccc(-c2nnn(CC(=O)NCc3ccco3)n2)cc1	-5%	48%	69*	31*	-3%	0%
Cc1nn(CC(=O)c2cccc(Cl)c2)c(C)c1[N+](=O)[O-]	.	-17%	23	24*	1%	-4%
CCN(Cc1ccncc1)Cc1nc(Cc2ccccc2Cl)no1	-31%	10µM*	-14	0	-4%	?
O=C(O)/C=C1\NC(=O)c2ccccc21	-18%	-6%	-10	-1	?	?
N#Cc1ccc(/C=N/NC(=O)CCc2ccc(S(=O)(=O)N3CCOCC3)cc2)cc1	-13%	?	8	-3	-20%	6.6µM*
CNC(=S)NNC(=O)COc1ccc(C)c(C)c1	-2%	30%	-2	7	13µM*	103%
Cn1c(=O)c2c(nc(OCc3ccccc3)n2C)n(C)c1=O	-5%	.	-13	-6	1%	-1%
CCOc1cc(NC(=S)NCCCN2CCOCC2)c(OCC)cc1NC(=O)c1cccc(F)c1	1%	-15%	18	-2	2%	0%
O=C(NNC(=O)C1CCCCC1)c1cnccn1	-6%	-4%	-5	1	-5%	26%
COCCSc1ccccc1C(=O)NCc1ccco1	?	26%	8	-3	-37%	18%
SMILES	NS1 function inh	Pf growth 48h	Shiga toxin inh	CHX counter	SARS PLP yeast	Pf growth 96h
CCCCN=C1NN=C(c2cc3ccccc3o2)CS1	-18%	?	53*	41*	9%	13µM*
C/C(=N\NC(=O)Cc1ccc(Cl)cc1)c1cccc(NC(=O)c2cccnc2)c1	9%	-20%	-6	3	-7%	?
CCOC(=O)C1CCCN(Cc2cn(C)nc2-c2ccc3c(c2)OCCO3)C1 (centres undefined)	2%	-5%	-7	8	0%	?
O=C1NC(Cc2ccc(O)cc2)c2nc3ccc(Br)cc3c(=O)n2-c2ccc(Cl)cc21 (centres undefined)	.	.	.	.	4%	.
CCn1ccnc1[C@@H]1C[C@H]2CN(Cc3ccccc3OC)C(=O)[C@]23CCCN13	-1%	11%	15	-2	0%	9.3µM*
Cc1scc(C(=O)N/N=C/c2ccc(OCC(C)C)cc2)c1C	-18%	.	46	16	-7%	12µM*
COc1ccc(NC(=O)Nc2cc(C)ccn2)cc1	-21%	.	.	.	.	.
CN(CC(=O)Nc1nc2ccccc2s1)S(=O)(=O)c1ccccc1	-8%	37%	61*	29*	0%	?
Cn1nc(C(F)(F)F)cc1-c1ccc(S(N)(=O)=O)s1	5%	27%	68*	38*	1%	62%
Cc1c(Cl)cccc1NC(=S)NNc1ncc(C(F)(F)F)cc1Cl	-7%	.	-12	-5	-5%	9.3µM*
CC1CCN(C(=O)COC(=O)c2ccc(F)c(S(=O)(=O)N3CCOCC3)c2)CC1	-3%	66%	15	11	2%	1%
CCSc1nnc(NC(=O)c2nc3nc(C)cc(C)n3n2)s1	.	-3%	8	6	3%	1%
O=S(=O)(O)c1nc2ccccc2[nH]1	6%	-1%	4	-2	-1%	3%
CC1CC(=O)N(c2ccc(N(C)Cc3ccccc3)c([N+](=O)[O-])c2)C1=O (centres undefined)	.	35%	54*	18*	0%	29%
Cc1c(C#N)c(SCC(N)=O)nc2c1CCCC2	?	8%	-16	-7	3%	9.3µM*
CN1[C@@H]2CC[C@H]1CC(OC(c1ccccc1)c1ccccc1)C2 (some centres undefined)	-3%	17µM*	-4	11	.	4.8µM*
O=C(NC1CCCCC1)C(c1cccs1)N(C(=O)c1ccco1)c1ccc2c(c1)OCCO2 (centres undefined)	22%	?	10*	24*	-8%	303%
CC(C)[C@H](NC(=O)C1CCN(S(=O)(=O)c2ccc(F)cc2)CC1)C(=O)NCc1ccco1	1%	8%	-6	6	24%	-24%
COc1cccc(NC(=O)COC(=O)CC(NC(N)=O)c2ccc(Cl)cc2)c1 (centres undefined)	-8%	5%	-4	-1	-1%	22%
COc1ccc(C(=O)O[C@H]2CC[C@@]3(C)[C@H]4CC[C@H]5[C@]3(C[C@]3(O)[C@H]6CN7C[C@H](C)CC[C@H]7[C@](C)(O)[C@]6(O)[C@H](O)C[C@]53O)O[C@]24O)cc1OC	-8%	.	.	.	.	.
COc1ccc(N(CC(=O)NCCc2ccccc2)C(=O)CCC(=O)Nc2nccs2)c(OC)c1	7%	?	-9	-3	1%	0%
O=C(Nc1c(-c2cccs2)nc2ccccn12)c1ccccc1F	.	-5%	-4	-2	-5%	-25%
